Bioassay records deposited in PubChem by National Center for Advancing Translational Sciences (NCATS).
Gal4-VP16 FLuc: VP16 counterscreen qHTS for inhibitors of ROR gamma transcriptional activity. Drosophila S2 Gal4-VP16 UAS-luciferase, luminescence, 20 h. Potency, µM (doses to about 53.6 µM), for inactives: at the highest dose activity, negative = inhibition, actives largely listed as inhibitors. hit rate 3.5% among 310,000;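 also: Gal4-VP16 expression switched on by copper sulfate through the metallothionein promoter; potency is read from the fitted curve at half-maximal effect; nearly all actives have a fitted effect of over 50% in size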
DT40 TDP1 no CPT: qHTS for Inhibitors of human tyrosyl-DNA phosphodiesterase 1 (TDP1): qHTS in cells in absence of CPT. DT40 Tdp1-/- hTDP1 cells, no CPT, ATP luminescence, 48 h. Potency, µM (highest dose often 46.2 µM), for the others: at the top dose activity change, negative = growth inhibition, most hits filed as inhibitors. hit rate 15% among 420,000. AID 686978, 2013; also: potency is read from the fitted curve at half-maximal effect; nearly all actives have a fitted effect of over 55% in size
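Compound effects on proliferation are scored in DT40 Tdp1-/-;hTDP1 cells in the absence of CPT. ATP levels (CellTiter-Glo luminescence) are recorded after a ≥48 hr, 37 °C incubation.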
TDP1 cell CPT: qHTS for Inhibitors of human tyrosyl-DNA phosphodiesterase 1 (TDP1): qHTS in cells in presence of CPT | chicken DT40 Tdp1-/-;hTDP1 cells + 20 nM CPT, ATP luminescence, 48 h | Potency, µM (top dose mostly 46.2 µM), for inactives: top-dose activity change, negative = growth inhibition, usual class: inhibitors | hit rate 12% among 420,000 | AID 686979, 2013; also: potency is read from the fitted curve at half-maximal effect; nearly all actives have a fitted effect of over 55% in size
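Chicken DT40 Tdp1-/- cells complemented with human TDP1, 400 cells/well, exposed to compounds plus 20 nM camptothecin for at least 48 h at 37 C; viability read as ATP content by CellTiter-Glo luminescence.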
RORg inh: qHTS for inhibitors of ROR gamma transcriptional activity. Nuclear receptor ROR-gamma (Mus musculus), P51450. Drosophila S2 Gal4-RORgamma UAS-luciferase reporter, 20 h. Potency, µM (series often up to 53.6 µM), without a hit: at the highest dose activity change, negative = inhibition, hits mostly inhibitors. hit rate 5.4% among 310,000; also: potency is read from the fitted curve at half-maximal effect; nearly all actives have a fitted effect of over 60% in size
Target sequence (P51450 whole entry, looked up, the tested form may be a part): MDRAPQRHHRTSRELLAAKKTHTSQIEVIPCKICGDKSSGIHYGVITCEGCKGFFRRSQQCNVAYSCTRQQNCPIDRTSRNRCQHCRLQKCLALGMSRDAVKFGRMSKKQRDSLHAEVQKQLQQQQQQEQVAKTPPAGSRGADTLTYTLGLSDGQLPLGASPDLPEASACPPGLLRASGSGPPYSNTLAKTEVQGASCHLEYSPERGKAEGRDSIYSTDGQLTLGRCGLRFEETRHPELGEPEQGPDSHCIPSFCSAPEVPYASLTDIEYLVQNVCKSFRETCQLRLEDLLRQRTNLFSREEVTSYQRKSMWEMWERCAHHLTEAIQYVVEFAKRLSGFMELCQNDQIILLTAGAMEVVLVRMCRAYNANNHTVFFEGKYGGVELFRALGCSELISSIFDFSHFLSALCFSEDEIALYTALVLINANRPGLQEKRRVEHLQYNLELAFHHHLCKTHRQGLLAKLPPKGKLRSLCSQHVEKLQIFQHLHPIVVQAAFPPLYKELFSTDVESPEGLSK
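Luciferase reporter read in Schneider cells carrying Gal4-RORγ (mouse) and UAS-Photinus luciferase; cells given compound 1 h before 700 uM copper sulfate induction, then incubated 20 h at ambient temperature.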
IL-1B inflam inh: qHTS for Inhibitors of Inflammasome Signaling: IL-1-beta AlphaLISA Primary Screen | THP-1 LPS/ATP IL-1B secretion, AlphaLISA, 16 h; stronger effect = lower value | activity change, % at 57.5 µM | hit rate 4.7% among 360,000 | AID 743279, 2014; in the data active = activity change below about -50%; inconclusive = mostly about -30% to -49%
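Secreted IL-1B measured by AlphaLISA bead assay after 16 h compound exposure of THP-1 cells; compounds (final up to 57.5 uM) added 1 h before LPS (250 ng/mL) and ATP (1.25 mM) stimulation; lower signal means less secretion.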
ELG1 repair inh: qHTS screen for small molecules that inhibit ELG1-dependent DNA repair in human embryonic kidney (HEK293T) cells expressing luciferase-tagged ELG1 | AID 504467, 2011 | HEK293T ELG1-luciferase reporter, luminescence, 16 h; DNA damage induced by 5-fluorouridine | hit rate 2.3% among 330,000 | Potency, µM (titrated, usually from 46.1 µM), for the others: at the highest dose activity change, negative = inhibition, most hits filed as inhibitors; also: potency is read from the fitted curve at half-maximal effect; nearly all actives have a fitted effect of over 55% in size
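Cells (2,000 per well) received 5-fluorouridine plus test compound or DMSO and were incubated 16 hr at 37 °C, 5% CO2. Luciferase activity was read by luminescence 30 min after ONE-Glo addition; signal suppression marked inhibition of damage-induced ELG1 function.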
Numbers without * were called inactive; ? = inconclusive; · = no result shown; [ ] = dose if it differs, or a comment. Rows were chosen to be rich in hits. Some 21% of all compounds tested hit in one or more screens of this group. Unless noted, calls follow the shape of the dose curve; as a rule, active = well fitted curve in the direction sought with a large enough effect; inconclusive = small, poorly fitted or top-dose-only effect, or another doubt; inactive = no such curve, though single readings can be large; an effect the other way counts as inactive or inconclusive. % is scaled to controls: 0 for no effect and ±100 for the full control effect.

SMILES | Gal4-VP16 FLuc | DT40 TDP1 no CPT | TDP1 cell CPT | RORg inh | IL-1B inflam inh | ELG1 repair inh
CC[C@@H]1CCC[C@@H](O)[C@@H](C)C(=O)O[C@H](C)[C@@H](C)C/C=C(C)/C(OC)=C\C(=O)N(C)C([C@@H](C)CC)C(=O)N(C)[C@@H](C(C)C)C(=O)N(C)[C@@H](COC)C(=O)N2CCC[C@H]2C(=O)N(C)[C@@H](C(C)C)C(=O)N2CCC[C@H]2C(=O)O1 (stereo partly drawn) | · | 0.21µM* | 0.15µM* | · | 18 | ·
Cc1cccc2c1[nH]c1nc(N/N=C\c3ccco3)nnc12 | -17% | · | · | 40% | · | 13%
Cc1csc2c(N3CCN(C(=S)Nc4ccc(F)cc4F)CC3)ncnc12 | ? | ? | ? | -17% | -30 | ?
O=C(CCCCCn1c(=S)[nH]c2cc3c(cc2c1=O)OCO3)N1CCN(Cc2ccccc2)CC1 | · | -29% | 9.2µM* | -5%[0.365 µM] | 30 | -27%
CCOc1ncccc1C(=O)Nc1ccc(OC)c(S(=O)(=O)N2CCOCC2)c1 | · | -2% | -16% | · | -2 | 3%
C=CCN(CC=C)C(=S)NC(=O)Cc1cccc2ccccc12 | 0.79µM* | ? | ? | 0.2µM* | 34 | 0%
CSc1ccccc1OCc1cc(C(=O)N2CCc3c(Cl)cccc3C2)no1 | ? | ? | 23µM* | 13µM* | ? | -14%
Cc1cc(NC(=O)CSc2nnc3c(C)cc4c(C)ccc(C)c4n23)no1 | -2% | 1.5µM* | 1.2µM* | 21% | 35 | ?
CCN(CC(=O)Nc1ccc(Br)c(C)c1)CC(=O)NC(C)C | 5% | 15µM* | ? | 19% | -3 | 0%
COc1ccc(/C=C/c2ccc3cccc(O)c3n2)c(OC)c1OC | ? | 10µM* | 9.2µM* | 3.2µM* | -91* | ?
O=C(Nc1cccc(C(=O)O)c1)/C(=C\c1ccccc1Cl)NC(=O)c1ccco1 | 4% | 9% | -10% | 3% | 2 | -2%
COc1ccc(N2CCN(C(=O)C(=O)c3cc(OC)c(OC)c(OC)c3)CC2)cc1 | · | -26% | -24% | · | 10 | ·
O=C(CCN1CCCCC1)c1ccc2c(c1)OCO2 | 13µM* | 10µM* | 7.3µM* | 3.2µM* | -19 | 3%
COCCNc1nc(-c2ccc(OC)cc2)c(-c2ccc(OC)cc2)s1 | -19% | ? | -25% | 11µM* | -26 | 21µM*
CCC(=O)Nc1ccc(OC)cc1OC | -3% | ? | ? | 7% | 24 | 7%
COc1ccccc1N1CCN(C(=O)COc2ccc(Cl)cc2Br)CC1 | -3% | ? | ? | 13% | ? | ?
O=c1[nH]c(=O)c2[nH]c(=S)[nH]c2[nH]1 | · | 16% | -25% | · | 8 | ·
N#C/C(=C(/O)C(Cl)c1ccccc1)c1nc2ccccc2s1 (stereo not drawn) | 2% | 13µM* | 6.5µM* | ? | -5 | ?
Cc1cn([C@H]2C[C@H](O)[C@@H](CCC(=O)NCC3CCCO3)O2)c(=O)[nH]c1=O (stereo partly drawn) | · | -9% | -8% | · | 40 | ·
COc1ccc(C(CNC(=O)c2ccccc2C)N2CCCC2)cc1 (stereo not drawn) | -1% | -2% | -20% | 22% | -3 | 7%
CC1CCN(C(=O)COc2cccc3c2CCN(C)C3=O)CC1 | 25% | 4% | -3% | 10% | 45 | 1%
O=C(C[C@@H]1C/C=C\C[C@@H](Cc2ccc(F)cc2)C(=O)OC[C@@H]2CCCN2C1=O)N[C@H](CO)Cc1ccccc1 | · | 23µM* | ? | · | -21 | -2%
COCCNC(=O)c1cccc(OC2CCN(Cc3ccc(C(C)C)cc3)CC2)c1 | -1% | ? | ? | 42% | -69* | ?
Cc1cnc(C(=O)OCC(=O)c2ccc(Cl)cc2)cn1 | -6% | 16% | 7% | -14% | 0 | -3%
COC(=O)N1CCC[C@@]2(CCN(c3ncccn3)C2)C1 | -7% | -6% | -1% | 3% | · | ·
SMILES | Gal4-VP16 FLuc | DT40 TDP1 no CPT | TDP1 cell CPT | RORg inh | IL-1B inflam inh | ELG1 repair inh
CC(C)(C)NC(=S)NCc1ccc2c(c1)OCO2 | ? | -11% | -14% | 11µM* | 14 | -1%
CCC1(C)NC(=O)N(CC(=O)c2cc(C)n(C3CC3)c2C)C1=O (stereo not drawn) | · | ? | ? | · | 5 | ?
COc1cccc(NC(=O)Nc2ccc(C(C)(C)C)cc2)c1 | -19% | 23µM* | ? | ? | -66* | ?
CCC1=C2CC[C@H]3C(=O)N(CC)C(=O)[C@H]3[C@H]2[C@@]2(C)C(=NCCc3c[nH]c4ccccc34)OC(=O)N2C1=O | 6% | · | · | 8% | · | ·
S=C(c1cn(CCOc2cccc3ccccc23)c2ccccc12)N1CCCC1 | ? | 13µM* | 10µM* | 11µM* | -6 | -22%
Cc1nc(NCc2ccccc2)c2nc(-c3ccccc3)n(CC(C)(C)CN(C)C)c2n1 | -13% | · | · | 14µM* | · | ·
O=C1CC(c2nc3ccccc3n2CCCOc2ccccc2)CN1c1ccc(F)cc1 (stereo not drawn) | · | 8.2µM* | 16µM* | · | · | ·
O=C(Nc1cccc(-c2cnc3ccccc3n2)c1)c1ccncc1 | -26% | 5.8µM* | ? | -16% | 69 | ?
CS(=O)(=O)N1CCC2(CCCN(c3ccccn3)C2)CC1 | 12% | -26% | -25% | -18% | · | ·
CCC1CN(C(=O)Nc2ccc(C)cc2)c2cc(C)ccc2O1 (stereo not drawn) | -3% | 16µM* | ? | 7% | -11 | -8%
Cc1cc(=O)[nH]c(SCC(=O)N2CCN(c3ccccc3)CC2)n1 | · | -16% | -13% | · | · | ·
C[C@@H]1CN([C@@H](C)CO)C(=O)c2cc(NS(=O)(=O)c3cccs3)ccc2O[C@H]1CN(C)Cc1ccc(C(F)(F)F)cc1 | · | 26µM* | ? | · | -63* | 16µM*
CCn1cc(C(=O)N2CCN(c3ccccc3)CC2)c(=O)c2cc(S(=O)(=O)N3CCCC3)ccc21 | · | -18% | -14% | · | · | ·
